Test systems include NCI-H23 lung; NCI-H226 lung; NCI-H322M lung; HOP-62 NSCLC; NCI-H460 lung; HOP-92 NSCLC; NCI-H522 lung; A549/ATCC NSCLC; 786-0 renal; COLO 205 colon; DU-145 prostate; K-562 leukemia; MALME-3M melanoma; MDA-MB-231 breast; RXF 393 renal; SF-268 CNS; SF-295 CNS; SF-539 CNS; UACC-257 melanoma; M14 melanoma.
Common to all, as to test: NCI-60 one-dose screen, 48 h (100 = growth as untreated, 0 = no growth, -100 = all killed)
Holding throughout (details): 10 µM unless noted

Values joined by “and” are separate entries in the source; they are usually repeats but may differ in a detail not shown here. Equal values may be shown once. The panel holds about 83,000 compounds, 20% with a hit somewhere; the sample as a whole holds those more often.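 Single-dose data. Exposure time 48 hours. Values below 10 considered active.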 A number with no mark means an inactive call. Active and inactive are the calls of the source.

In PubChem BioAssay (NCI) one finds growth data, which are given here for seven compounds.

With `O=C1C=C(N2CC2)c2ccccc2C1=O`, the growth with NCI-H23 lung is 41.4%; with NCI-H226 lung, 92%; with NCI-H322M lung it was 91.1%; in the assay with HOP-62 NSCLC, 76%; with NCI-H460 lung, 23.2%; with HOP-92 NSCLC, 119%. Besides, the growth is 52.7% with NCI-H522 lung; 54.3% with A549/ATCC NSCLC; 104% in the assay with 786-0 renal; 94.3% in the assay on COLO 205 colon; 12.1% in the assay on DU-145 prostate; 9.26% (active) in the assay with K-562 leukemia. Also, the growth in the assay with MALME-3M melanoma was 106%; in the assay on MDA-MB-231 breast, 88.8%; with RXF 393 renal, 85.9%; in the assay with SF-268 CNS, 51.6%; in the assay with SF-295 CNS, 23.6%; with SF-539 CNS it was 63.3%. Besides, the growth with UACC-257 melanoma was 83.1%; with M14 melanoma, 63.6%.
In the case of `C#Cc1cccc(Nc2nc(Cl)nc3cc(NC(=O)CF)ccc23)c1`, the growth in the assay on NCI-H23 lung was 80.2%; in the assay with NCI-H226 lung, 86.6%; in the assay with NCI-H322M lung, 80%; in the assay on HOP-62 NSCLC, 70%; in the assay with NCI-H460 lung it was 29.4%; with HOP-92 NSCLC it was 91.1%. The growth is 28.9% with NCI-H522 lung; 55.4% with A549/ATCC NSCLC; 92.9% in the assay on 786-0 renal; 41.8% with COLO 205 colon; 98.1% in the assay with DU-145 prostate; 28% in the assay with K-562 leukemia. Further, the growth in the assay with MALME-3M melanoma is 70.5%; with MDA-MB-231 breast, 64.5%; with RXF 393 renal, 100%; in the assay on SF-268 CNS, 87.8%; in the assay with SF-295 CNS, 71.9%; in the assay on SF-539 CNS, 89.1%. Also, the growth in the assay with UACC-257 melanoma was 88.7%; in the assay with M14 melanoma, 48.3%.
Regarding `C/C(=C\c1ccn(-c2ccc(N)c(C(F)(F)F)c2)n1)[C@@H]1C[C@@H]2O[C@]2(C)CCC[C@H](C)[C@H](O)[C@@H](C)C(=O)C(C)(C)[C@@H](O)CC(=O)O1`, the growth in the assay with NCI-H23 lung was 32.9%; in the assay on NCI-H226 lung, 52%; in the assay on NCI-H322M lung it was 23.2%; with HOP-62 NSCLC, 41%; in the assay on NCI-H460 lung it was 12.7%; in the assay on HOP-92 NSCLC it was 52.4%. The growth was 30.3% in the assay on NCI-H522 lung; 31.1% in the assay on A549/ATCC NSCLC; 27.4% in the assay on 786-0 renal; -16.5% (active) with COLO 205 colon; -12.7% (active) in the assay on DU-145 prostate; 11.9% in the assay with K-562 leukemia. Besides, the growth with MALME-3M melanoma was 51.7%; in the assay with MDA-MB-231 breast it was 22.8%; in the assay with RXF 393 renal, 8.01% (active); in the assay with SF-268 CNS, 36%; in the assay with SF-295 CNS it was 15.1%; with SF-539 CNS, -8.5% (active). Further, the growth in the assay with UACC-257 melanoma is 64.3%.
Turning to `O=[N+]([O-])c1ccc(OCc2ccc(S(=O)(=O)F)c(Cl)c2)c(Cl)c1`, the growth is 99.2% in the assay with NCI-H23 lung; 93.4% with NCI-H226 lung; 116% in the assay with NCI-H322M lung; 106% in the assay on HOP-62 NSCLC; 115% in the assay on NCI-H460 lung; 77.5% in the assay with HOP-92 NSCLC. In addition, the growth is 89.1% with NCI-H522 lung; 110% in the assay with A549/ATCC NSCLC; 79.9% with 786-0 renal; 101% in the assay with COLO 205 colon; 118% in the assay with DU-145 prostate; 99% with K-562 leukemia. In addition, the growth is 98.6% in the assay on MALME-3M melanoma; 85.9% in the assay on MDA-MB-231 breast; 114% in the assay with RXF 393 renal; 95.8% in the assay on SF-268 CNS; 106% in the assay with SF-295 CNS; 93.6% with SF-539 CNS. Besides, in the assay with UACC-257 melanoma, the growth was 118%.
For `COc1cc(C=C2C(=O)NC(=O)NC2=O)ccc1O`, the growth with NCI-H23 lung is 98.1%; in the assay with NCI-H226 lung, 96.1%; with NCI-H322M lung, 117%; with HOP-62 NSCLC, 100%; in the assay with NCI-H460 lung, 108%; in the assay with HOP-92 NSCLC, 113%. The growth is 96.9% with NCI-H522 lung; 102% in the assay on A549/ATCC NSCLC; 99.7% in the assay with 786-0 renal; 109% with COLO 205 colon; 124% in the assay with DU-145 prostate; 109% in the assay on K-562 leukemia. Moreover, the growth in the assay on MALME-3M melanoma was 136%; in the assay on MDA-MB-231 breast, 96.5%; with RXF 393 renal it was 84.4%; in the assay on SF-268 CNS, 106%; in the assay with SF-295 CNS, 101%; with SF-539 CNS it was 101%. In the assay with UACC-257 melanoma, the growth is 87.6%.
For the compound `COc1ccc(CN)cc1OC`, the growth was 101% and 104% in the assay on NCI-H23 lung; 113% and 105% with NCI-H226 lung; 135% and 96.9% in the assay with NCI-H322M lung; 107% and 101% in the assay on HOP-62 NSCLC; 124% and 102% in the assay with NCI-H460 lung; 108% with HOP-92 NSCLC. In addition, the growth in the assay on NCI-H522 lung is 107% and 98.5%; in the assay on A549/ATCC NSCLC it was 108% and 102%; in the assay with 786-0 renal it was 105% and 101%; in the assay with COLO 205 colon, 122% and 109%; with DU-145 prostate, 111% and 106%; with K-562 leukemia, 131%. The growth is 96.8% in the assay with MALME-3M melanoma; 109% and 107% in the assay with MDA-MB-231 breast; 126% in the assay on RXF 393 renal; 108% and 98.9% in the assay on SF-268 CNS; 104% in the assay with SF-295 CNS; 105% and 99.3% in the assay with SF-539 CNS. Moreover, the growth with UACC-257 melanoma was 106% and 101%.
As to `Cc1ccccc1-n1c(/C=C\c2ccccn2)nc2ccccc2c1=O`, the growth is 55.5% in the assay with NCI-H23 lung; 97.8% with NCI-H226 lung; 44.9% in the assay with NCI-H322M lung; 107% in the assay with HOP-62 NSCLC; 68% with NCI-H460 lung; 41.2% in the assay on HOP-92 NSCLC. The growth in the assay on NCI-H522 lung was 54.8%; in the assay on A549/ATCC NSCLC, 80.4%; in the assay with 786-0 renal, -1.31% (active); in the assay with COLO 205 colon, 94.2%; in the assay on DU-145 prostate it was 21.3%; with K-562 leukemia it was 23.8%. For the same compound, the growth is 59.5% in the assay with MALME-3M melanoma; 77.1% with MDA-MB-231 breast; 7.42% (active) with RXF 393 renal; 61.7% with SF-268 CNS; 74.4% in the assay with SF-295 CNS; 82.8% with SF-539 CNS. The growth with UACC-257 melanoma is 81.8%; in the assay with M14 melanoma, 64.9%.
